Tat transport – blocks Tat-dependent protein export in E. coli | E. coli MC4100 TorA-mCherry Tat export, fluorescence | inhibition, % at 10 µM | hit rate 0.036% among 340,000 | AID 488895;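 active = mean replicate inhibition at least 50% and at least half of replicates individually reaching 50%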;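 also: exported cargo escapes ClpAP degradation while cytoplasmic cargo is degraded and loses fluorescence; 0% = median of neutral control wells and 100% = median of NaSCN control wells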
phage Ecoli inh – E. coli growth loss with phage present. growth absorbance. inhibition, % at 11.9 µM. hit rate 0.26% among 360,000; in the data active = inhibition above about 11%
E coli growth-1 – reduces bacterial viability in AddAB counter-screen. E. coli V3065 growth, OD600 absorbance, 18 h. inhibition, % at 11.9 µM. hit rate 0.27% among 330,000. AID 449728;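 active = inhibition above the campaign's mean inhibition across all tested compounds plus 3 SD, cut at about 9.9% in these data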;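 also: uninfected addAB+ strain grown without phage in ampicillin broth; 0% = DMSO wells and 100% = ciprofloxacin 0.95 µg/ml wells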
AddAB inh – less growth of phage-infected E. coli with AddAB. E. coli expressing H. pylori AddAB, absorbance growth. inhibition, % at 11.9 µM. hit rate 0.29% among 330,000; in the data active = inhibition above about 12%;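 also: 0% = vehicle wells of infected cells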
E coli growth-2 – inhibitors of Escherichia coli growth; OD600, 23 h; stronger effect = lower value; OD600 absorbance (no concentration beside the values); hit rate 0.21% among 330,000; AID 1053175;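 active = OD600 absorbance below the run mean of sample wells minus 3.6 SD, in any replicate, cut at about 0.56 in these data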
AddAB conf – confirmation screen: growth loss of phage-infected E. coli expressing H. pylori AddAB. shares compounds with AddAB inh. E. coli V3065 expressing H. pylori AddAB, T4 phage, OD; T4 phage with gene 2 nonsense mutations. inhibition, % at 11.9 µM. hit rate 64% among 880. AID 488942;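 active = mean inhibition above a set limit taken from the earlier primary screen, cut at about 13% in these data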;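 also: higher means less bacterial growth since AddAB block lets phage replicate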
RecBCD counter – AddAB counter-screen: growth loss of RecBCD+ E. coli infected with mutant T4 phage; shares compounds with AddAB inh; E. coli V66 + mutant T4 phage, OD growth; inhibition, % at 11.9 µM; hit rate 73% among 880; AID 488955;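 active = mean inhibition above the mean of solvent-only control wells plus 3 SD, cut at about 4% in these data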;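 also: optical density read after an 18 h incubation at 37 °C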
Bact viability – counter-screen: bacterial growth inhibition; shares compounds with AddAB inh; bacterial viability, absorbance (AddAB counterscreen); inhibition, % at 11.9 µM; hit rate 35% among 880; in the data active = inhibition above about 25%
RecBCD conf – growth loss of phage-infected V66 E. coli, RecBCD confirmation screen; E. coli V66 + T4 2- phage, growth OD; hit rate 45% among 890; shares compounds with phage Ecoli inh; inhibition, % at 11.9 µM;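 active = mean inhibition over triplicates exceeding the hit threshold derived in the original primary screen, cut at about 11% in these data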
Ecoli viability – inhibits E. coli viability, flagging RecBCD hits as nonselective. shares compounds with phage Ecoli inh. absorbance (OD) growth. inhibition, % at 11.9 µM. hit rate 29% among 890. AID 651983; in the data active = inhibition above about 20%;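 also: E. coli strain V66 grown with compound alone and no phage infection; 0% = bacteria with DMSO vehicle only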
AddAB counter – growth loss of phage-infected AddAB E. coli, RecBCD counter-screen; shares compounds with phage Ecoli inh; E. coli expressing H. pylori AddAB + T4 phage, OD growth; gene 2 mutant T4, recBCD-deleted host; inhibition, % at 11.9 µM; hit rate 45% among 890; AID 651984;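 active = mean inhibition above the solvent-only control wells' mean plus 3 SD, cut at about 22% in these data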;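 also: higher means less bacterial growth from phage killing when AddAB is blocked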
* = called active by the depositor. Compounds with a hit are over-represented: about 0.5% of the library has one in this group of screens.

Screening Nc1nc(N)c2c(ccc3nccc32)[nH]1 returned Tat transport 11, phage Ecoli inh 96*, E coli growth-1 95*, AddAB inh 93*, AddAB conf 97*, RecBCD counter 91*, Bact viability 102*, RecBCD conf 101*, Ecoli viability 103* and AddAB counter 102*.
`Cc1onc(-c2ccccc2)c1C(=O)NC(=S)NNC(=O)c1ccc(O)cc1O` gave Tat transport 2, phage Ecoli inh 15*, E coli growth-1 20*, AddAB inh 20*, E coli growth-2 0.56, AddAB conf 13*, RecBCD counter 14*, Bact viability 18, RecBCD conf 9, Ecoli viability 11 and AddAB counter 25*.
`O=c1[nH]cc(F)c(=O)[nH]1` gave Tat transport 11, phage Ecoli inh 53*, E coli growth-1 44*, AddAB inh 48*, AddAB conf 45*, RecBCD counter 38*, Bact viability 41*, RecBCD conf 63*, Ecoli viability 53* and AddAB counter 70*.
For COc1ccc(OCCC(=O)OCC(=O)Nc2cccc(S(=O)(=O)N3CCCCC3)c2)cc1 the results were Tat transport 6, phage Ecoli inh 4, E coli growth-1 1, AddAB inh 0 and E coli growth-2 0.72.
CCc1ccc(/C=N/NC(=O)Cc2ccc(OC)c(OC)c2)s1 was read as Tat transport 5 and phage Ecoli inh 0.
Screening Cc1ccc(N2C(=O)Cc3ccccc3C2=O)cc1 returned Tat transport 3, phage Ecoli inh 0, E coli growth-1 2, AddAB inh 4 and E coli growth-2 0.63.
`CC(=O)c1cc(F)c(N2CCN(C(=O)c3ccco3)CC2)cc1C` gave Tat transport -4, phage Ecoli inh 0, E coli growth-1 2, AddAB inh 2 and E coli growth-2 0.74.
Screening COc1cccc(/C=N/Nc2ccc([N+](=O)[O-])cn2)c1O returned Tat transport -1, phage Ecoli inh 18*, E coli growth-1 22*, AddAB inh 26*, AddAB conf 21*, RecBCD counter 17*, Bact viability 18, RecBCD conf 12*, Ecoli viability 18 and AddAB counter 16.
O=C(NC(NC(=S)Nc1ccc(Cl)c(Cl)c1)C(Cl)(Cl)Cl)c1ccco1 (stereo not drawn) was read as Tat transport -31, phage Ecoli inh 14*, E coli growth-1 14*, AddAB inh 14*, E coli growth-2 0.62, AddAB conf 20*, RecBCD counter 13*, Bact viability 14, RecBCD conf 8, Ecoli viability 10 and AddAB counter 11.
COc1ccc(C)cc1NC(=O)CSc1ccc(-c2ccccn2)nn1 was read as Tat transport 2, phage Ecoli inh 9, E coli growth-1 4, AddAB inh 6 and E coli growth-2 0.65.
Screening COc1ccc(Br)cc1C=NNC(=O)c1nc(-c2ccccc2)n2c1CCCCC2 returned E coli growth-2 0.74.
Screening CCn1cc(C(=O)NCC(C)C)c(=O)c2cc(F)c(N3CCN(C)CC3)cc21 returned phage Ecoli inh 87*, E coli growth-1 100*, AddAB inh 99*, E coli growth-2 0.075*, AddAB conf 100*, RecBCD counter 100*, Bact viability 101*, RecBCD conf 90*, Ecoli viability 101* and AddAB counter 102*.
Cc1cccc(NC(=O)c2ccccc2O)c1C was read as Tat transport 1, phage Ecoli inh 6, E coli growth-1 2, AddAB inh 4 and E coli growth-2 0.62.
c1ccc(-c2nnc(-c3ccccn3)nc2NC2CCCCC2)cc1 was read as Tat transport -10, phage Ecoli inh 14*, E coli growth-1 18*, AddAB inh 16*, E coli growth-2 0.41*, AddAB conf 20*, RecBCD counter 15*, Bact viability 14, RecBCD conf 6, Ecoli viability 6 and AddAB counter 18.
`CCn1ccc(=O)c2cc3c(cc21)OCO3` gave Tat transport 14, phage Ecoli inh 0, E coli growth-1 2, AddAB inh 3 and E coli growth-2 0.68.
`OC(c1cccc(Cl)c1)c1ncc(-c2ccc3ccccc3c2)[nH]1` (stereo not drawn) gave phage Ecoli inh 15*, RecBCD conf 12*, Ecoli viability 16 and AddAB counter 20.
O=C(NCc1ccc(F)cc1)c1cc(C2CCCCN2C(=O)c2ccccc2)on1 (stereo not drawn) was read as phage Ecoli inh 3.
O=C(NNC(=O)C1CCN(S(=O)(=O)c2ccc(Cl)cc2)CC1)c1ccccc1O was read as Tat transport -2, phage Ecoli inh 12*, E coli growth-1 7, AddAB inh 12*, AddAB conf 7, RecBCD counter 7.3*, Bact viability 8, RecBCD conf -2, Ecoli viability 1 and AddAB counter 4.
`Cc1cccc(NC(=O)NNC(=O)c2cc3ccccc3cc2O)c1C` gave Tat transport -4, phage Ecoli inh 12*, E coli growth-1 12*, AddAB inh 13*, AddAB conf 11, RecBCD counter 12*, Bact viability 13, RecBCD conf 5, Ecoli viability 6 and AddAB counter 5.
Cc1ccc(-c2cc(C(F)(F)F)n3ncc(C(=O)O)c3n2)cc1 was read as Tat transport 4, phage Ecoli inh 2 and E coli growth-2 0.76.
`Fc1ccc(NC(=S)NCc2ccccc2Cl)cc1` gave Tat transport -10, phage Ecoli inh 12*, E coli growth-1 13*, AddAB inh 14*, E coli growth-2 0.66, AddAB conf 36*, RecBCD counter 25*, Bact viability 35*, RecBCD conf 17*, Ecoli viability 24* and AddAB counter 38*.

Compound activity from PubChem BioAssay.
